# Test results: PubChem BioAssay (NCATS)
# Where “and” joins values, the source holds several entries; their conditions need not be identical. Identical values can stand only once. Inconclusive results are not listed. More than one record can exist for a structure, and the calls need not agree. Calls of active or inactive are those of the source. The call rests on the fitted dose curve.
# Molecular target: Cytochrome P450 1A2 (Homo sapiens) (UniProt P05177)
# Test: p450-cyp1a2 (AID 410);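 on activity change, negative = inhibition: -100% = full effect of reference inhibitor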
# Details: recombinant CYP1A2, luciferin-ME demethylation, luminescence; series mostly up to 57 µM; activity change, negative = inhibition: at the top concentration
# Experimental: The P450 gene superfamily is involved in metabolism and the clearance of xenobiotics. This assay used human CYP1A2 to measure the demethylation of luciferin 6' methyl ether (Luciferin-ME; Promega-Glo) to luciferin. The luciferin is then measured by luminescence after the addition of a luciferase detection regeant. Luciferin-ME concentration in the assay was equal to its Km for CYP1A2.
# NCGC Assay Protocol Summary:
# Two uL of enzyme and substrate mix (final concentrations: 20nM CYP1A2, 100uM Luciferin-ME, 100mM KPO4) were dispensed into a white, solid bottom 1536-well microtiter plate. 23nL of compound was transferred by a pin tool. The plate was incubated at room temperature for 10 min. Two uL of an NADPH regeneration solution (Promega supplied reagent) was dispensed and the reaction was allowed to continue for 60 min at room temperature. Then the reaction was stopped by reconstituted detection reagent. After another 20 min of incubation the plate was read on the ViewLux (Perkin Elmer) at 60 sec exposure and 2x2 binning. This protocol was carried out with Promega-Glo reagents and further information can be found at http://www.promega.com/tbs/tb325/tb325.pdf. Data were normalized to the to AC100 inhibition (57 uM furafylline).
# Potency means the concentration at half of the fitted maximal effect.
# Chain of Cytochrome P450 1A2 (Homo sapiens) (P05177 whole entry, looked up): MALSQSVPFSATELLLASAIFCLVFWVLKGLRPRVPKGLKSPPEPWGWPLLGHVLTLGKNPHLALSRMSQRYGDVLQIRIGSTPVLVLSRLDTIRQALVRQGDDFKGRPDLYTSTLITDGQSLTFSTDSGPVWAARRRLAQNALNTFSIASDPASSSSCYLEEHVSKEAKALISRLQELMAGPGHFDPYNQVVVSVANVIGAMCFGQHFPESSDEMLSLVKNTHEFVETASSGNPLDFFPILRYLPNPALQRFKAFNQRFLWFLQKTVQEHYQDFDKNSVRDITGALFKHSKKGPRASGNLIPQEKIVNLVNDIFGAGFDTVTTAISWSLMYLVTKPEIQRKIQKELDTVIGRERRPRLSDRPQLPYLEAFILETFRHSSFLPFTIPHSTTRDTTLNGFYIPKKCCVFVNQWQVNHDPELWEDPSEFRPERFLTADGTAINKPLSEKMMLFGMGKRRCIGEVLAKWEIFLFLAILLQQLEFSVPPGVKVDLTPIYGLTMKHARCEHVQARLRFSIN
SMILES,Potency,"activity change, negative = inhibition"
O=C1Nc2ccc(I)cc2/C1=C/c1cc(Br)c(O)c(Br)c1,2.51 µM (active) and 794 nM (active),
CCN1C(=O)C=CC1=O,,-11.1% (inactive)
Cn1c(=O)c2[nH]c(-c3ccc(S(=O)(=O)O)cc3)nc2n(C)c1=O,,-17.6% (inactive)
N[C@H](C(=O)O)c1cc(O)cc(O)c1,inactive and 31.6 µM (active),
CCCCCCCC/C=C\CCCCCCCC(=O)NCCc1ccc(O)c(O)c1,20 µM (active),
N=C(N)SCCN,inactive and 31.6 µM (active),
CC(C)(C)c1cc(/C=C(\C#N)C(N)=S)cc(C(C)(C)C)c1O,12.6 µM (active),
O=C(OCCN1CCOCC1)C1(c2ccccc2)CCCCC1,31.6 µM (active),
CCCCOC(=O)NS(=O)(=O)c1sc(CC(C)C)cc1-c1ccc(Cn2c(CC)nc3c(C)cc(C)nc32)cc1,31.6 µM (active),
C=CC[C@H](N)C(=O)O,,-2.5% (inactive)
Cc1nc(N=Nc2ccc(C(=O)O)cc2)c(COP(=O)(O)O)c(C=O)c1O,,-7% (inactive)
NC(=O)CNCCC(c1ccccc1)c1ccccc1,,-4.7% (inactive)
Nc1ncnc2c1ncn2C1CCCC1,20 µM (active),
N#C/C(=C\c1ccc(O)c(O)c1)C(=O)NCCCNC(=O)/C(C#N)=C/c1ccc(O)c(O)c1,,-13.5% (inactive)
N=C(N)SCCc1cnc[nH]1,inactive,
CNc1cc(NS(=O)(=O)c2ccc(N)cc2)nc(NC)n1,,-10.1% (inactive)
O=S(=O)(c1cccc2c(Cl)cccc12)N1CCCNCC1,15.8 µM (active),
Nn1nnc2ccccc21,12.6 µM (active),
O=C(O)Cc1c[nH]c2ccc(O)cc12,,6.6% (inactive)
NC(N)=[N+]1CCc2ccccc2C1,,-11.2% (inactive)

SMILES,Potency,"activity change, negative = inhibition"
O=C(O)c1cccnc1C(=O)O,inactive,
CC(=O)N[C@@H](Cc1c[nH]c2ccccc12)C(=O)OCc1cc(C(F)(F)F)cc(C(F)(F)F)c1,31.6 µM (active),
COc1cc(/C=C(\C#N)C(=O)c2ccc(O)c(O)c2)cc(I)c1O,15.8 µM (active),
C/C(=C\c1ccc(C(=O)O)cc1)c1ccc2c(c1)C(C)(C)CCC2(C)C,,-10.2% (inactive)
CC[C@H](NC(=O)c1c(C)c(-c2ccccc2)nc2ccccc12)c1ccccc1,inactive and 7.94 µM (active),
O=C(O)Cc1ccc(O)c(O)c1,,-11.3% (inactive)
O=c1[nH]c2cc(Cl)ccc2c(O)c1-c1ccc(Oc2ccccc2)cc1,10 µM (active),
NCCS(=O)O,inactive,
N[C@@H](CS(=O)O)C(=O)O,,-13.2% (inactive)
COc1ccc2c(c1)c(CC(=O)O)c(C)n2C(=O)c1ccccc1,12.6 µM (active),
Cn1ccnc1,,4.4% (inactive)
CCn1c(=O)[nH]c2cc(Cl)c(Cl)cc21,1.26 µM (active) and 251 nM (active),
Nc1nc2ccc(Cl)cc2c2nc(-c3ccco3)nn12,631 nM (active) and 63.1 nM (active),
O=c1onc2n1-c1cc(Br)ccc1OC2,0.794 µM (active),
CNC(=O)c1cc2c(cn1)[nH]c1ccccc12,794 nM (active) and 50.1 nM (active),
CCSC(=N)N,,-14.3% (inactive)
O=C(O)c1ccccc1Nc1ccccc1,15.8 µM (active),
NCCCCN,,-17% (inactive)
CCN(c1nc(N)c(C(=O)N=C(N)N)nc1Cl)C(C)C,2 µM (active),
CC(N)=O,,-4.8% (inactive)
